PubChem BioAssay (NCATS)
Inconclusive results are not listed. Calls of active or inactive are those of the source. Unless noted, calls come from the whole dose curve; as a rule, active = well fitted curve in the direction sought with a large enough effect; inconclusive = small, poorly fitted or top-dose-only effect, or another doubt; inactive = no such curve, though single readings can be large; an effect the other way counts as inactive or inconclusive.

Target: Alpha-galactosidase (Coffea arabica) (UniProt Q42656)
Sequence (Q42656 whole entry, looked up): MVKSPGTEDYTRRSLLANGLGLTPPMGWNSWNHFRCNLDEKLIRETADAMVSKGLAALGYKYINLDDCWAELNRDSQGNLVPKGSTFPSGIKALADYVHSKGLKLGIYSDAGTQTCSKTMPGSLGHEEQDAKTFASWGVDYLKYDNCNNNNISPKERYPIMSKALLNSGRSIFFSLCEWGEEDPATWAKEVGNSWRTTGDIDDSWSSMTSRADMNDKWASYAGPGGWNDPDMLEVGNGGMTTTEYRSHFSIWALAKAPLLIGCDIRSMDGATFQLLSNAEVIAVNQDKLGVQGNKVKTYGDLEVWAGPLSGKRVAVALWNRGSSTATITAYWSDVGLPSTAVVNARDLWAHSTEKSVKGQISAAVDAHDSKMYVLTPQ
Assay: Counterscreen for Glucocerebrosidase Inhibitors: qHTS Assay for Coffee Bean alpha-Galactosidase at pH 4.5 (AID 957);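 note: plate controls were enzyme alone for no effect and no enzyme for full effect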
Conditions: purified coffee bean alpha-galactosidase, fluorogenic substrate; series mostly up to 76.9 µM; activity change, negative = inhibition: at the top concentration
Procedure, shortened: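 Coffee bean enzyme (2 nM) with 80 uM 4-methylumbelliferyl alpha-D-galactopyranoside in 50 mM citric acid, 0.005% Tween-20, pH 4.5, 20 min at room temperature; compounds 0.7 nM–77 uM. Stopped at pH 10, fluorescence 365/440 nm; AC50 from Hill fits.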

SMILES	activity change, negative = inhibition	outcome
Nn1nnc2ccccc21	-0.39% (inactive)	
Cn1cc(C2=C(c3ccc(Cl)cc3Cl)C(=O)NC2=O)c2ccccc21	1.64% (inactive)	
NC/C=C\C(=O)O		inactive

Target: Alpha-galactosidase (Coffea arabica) (UniProt Q42656)
Assay: Counterscreen for Glucocerebrosidase Inhibitors: qHTS Assay for Coffee Bean alpha-Galactosidase at pH 5.9 (AID 998);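 note: plate controls were uninhibited enzyme for no effect and no-enzyme basal signal for full effect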
Conditions: coffee bean alpha-galactosidase enzyme assay; series mostly up to 76.9 µM; activity, negative = inhibition: at the top concentration
Procedure, shortened: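 Compounds were titrated from 0.7 nM to 77 uM against green coffee bean alpha-galactosidase (2 nM) using 80 uM fluorogenic 4-methylumbelliferyl substrate. After 20 min at room temperature, reactions were stopped at pH 10 and read by fluorescence.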

SMILES	activity, negative = inhibition	outcome
Nn1nnc2ccccc21	1.26% (inactive)	
Cn1cc(C2=C(c3ccc(Cl)cc3Cl)C(=O)NC2=O)c2ccccc21	-1.04% (inactive)	
NC/C=C\C(=O)O		inactive

System: not listed separately
Assay: Validation screen for inhibitors of Lassa infection (AID 463096; calls by dose curve; note: % is set by controls: 0 for no effect and ±100 for the full control effect)
Conditions: Lassa virus infection, cell-based; series mostly up to 46.1 µM; activity change, negative = inhibition: at the top concentration

SMILES	activity change, negative = inhibition
C[C@@]1(C2CCCC2)Cc2cc(OCC(=O)O)c(Cl)c(Cl)c2C1=O	2.05% (inactive)
Nn1nnc2ccccc21	-16% (inactive)
Cn1cc(C2=C(c3ccc(Cl)cc3Cl)C(=O)NC2=O)c2ccccc21	-3.98% (inactive)
NC/C=C\C(=O)O	-11.4% (inactive)
O=C1c2c(O)cc(O)cc2OC(c2ccc(O)c(O)c2)C1O (centres undefined)	17.1% (inactive)

System: not listed separately
Assay: Inducers of the Endoplasmic Reticulum Stress Response (ERSR) in human glioma: Validation (AID 504836); note: 0% is about no effect
Conditions: human glioma cells, ER stress response reporter; series mostly up to 38.3 µM; activation: at the top concentration
Procedure, shortened: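 ERSR induction read as luciferase luminescence (Bright-Glo, 10 min at room temperature) in stably transfected human U87-MG glioma cells exposed to compounds for 16 h, using GRP78 as sensor.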

SMILES	activation
CCc1ccc(/C=C2/SC(=S)NC2=O)cc1	-0.239% (inactive)
C[C@@]1(C2CCCC2)Cc2cc(OCC(=O)O)c(Cl)c(Cl)c2C1=O	-0.741% (inactive)
Nn1nnc2ccccc21	-2.18% (inactive)
Cn1cc(C2=C(c3ccc(Cl)cc3Cl)C(=O)NC2=O)c2ccccc21	-3.32% (inactive)
NC/C=C\C(=O)O	-0.243% (inactive)
O=C1c2c(O)cc(O)cc2OC(c2ccc(O)c(O)c2)C1O (centres undefined)	-4.23% (inactive)

System: not listed separately
Assay: qHTS for Inhibitors of the Functional Ribonucleoprotein Complex (vRNP) of Lassa (LASV) Arenavirus: LASV Primary Screen - GLuc reporter signal (AID 1347082; calls by dose curve; tested in HEK293 reporter line; note: nearly all actives have a fitted effect of over 60% in size; note: potency is the fitted concentration of half-maximal effect; for activity change, negative = inhibition: % is set by controls: 0 for no effect and ±100 for the full control effect)
Conditions: LASV minigenome vRNP, Gaussia luciferase reporter; series mostly up to 57.5 µM; activity change, negative = inhibition: at the top concentration

SMILES	activity change, negative = inhibition	Potency
NS(=O)(=O)OC[C@@H]1C[C@@H](n2ccc3c(N[C@H]4CCc5ccccc54)ncnc32)C[C@H]1O	0.213% (inactive)	
Nc1nc(F)nc2c1ncn2[C@@H]1O[C@H](COP(=O)(O)O)[C@@H](O)[C@H]1O	8.55% (inactive)	
COc1cc2c3cc1Oc1c(OC)c(OC)cc4c1[C@H](Cc1ccc(cc1)Oc1cc(ccc1O)C[C@H]3N(C)CC2)N(C)CC4	-20.6% (inactive)	
Cn1cc(C[C@@H](N)C(=O)O)c2ccccc21	5.85% [at 24.7 µM] (inactive)	
CCCCOP(=O)(O)OCCCC	1.43% [at 115 µM] (inactive)	
CCc1ccc(/C=C2/SC(=S)NC2=O)cc1	-9.22% (inactive)	
C=C1C(=O)O[C@H]2[C@H]1[C@H](OC(=O)/C(C)=C\C)C[C@]1(CO1)[C@@H]1[C@H](OC(C)=O)C=C(C)[C@]21O	-37.4% (inactive)	
COc1ccc(Cc2ccc(NC(N)=O)cc2)cc1-c1cccc(Cl)c1	-31.5% (inactive)	
C[C@@]1(C2CCCC2)Cc2cc(OCC(=O)O)c(Cl)c(Cl)c2C1=O	-23% (inactive)	
COc1cc2c(c(OC)c1OC)-c1ccc(OC)c(=O)cc1[C@@H](NC=O)CC2		35.5 µM (active)
CCn1c(C(=O)N(C2CC2)C2CC2)cc2c3c(ncn3C)c(Nc3cc(C)n(C)n3)nc21	-4.68% (inactive)	
Nn1nnc2ccccc21	9.72% (inactive)	
Cn1cc(C2=C(c3ccc(Cl)cc3Cl)C(=O)NC2=O)c2ccccc21	14.1% (inactive)	
C=CC(=O)Nc1cc(NC(=O)c2ccc(C)c(NC(=O)c3ccno3)c2)cc(C(F)(F)F)c1	-21.7% (inactive)	
CC(=O)O[C@@]12CO[C@H]1C[C@H](O)[C@@]1(C)C(=O)[C@H](O)C3=C(C)[C@@H](OC(=O)C(O)[C@@H](NC(=O)OC(C)(C)C)c4ccccc4)C[C@@](O)([C@@H](OC(=O)c4ccccc4)[C@@H]21)C3(C)C (some centres undefined)	-62% (inactive)	
CC=C(C(=CC)c1ccc(O)cc1)c1ccc(O)cc1	-36.7% (inactive)	

SMILES	activity change, negative = inhibition	Potency
O=C(C=Cc1ccccc1O)c1ccccc1O	-33.9% (inactive)	
Cc1nccc2c1[nH]c1ccc(Br)cc12	-38.6% (inactive)	
C[C@]12CC[C@@H]3c4ccc(O)cc4CC[C@H]3[C@H]1C[C@@H](O)[C@H]2O	-34.8% (inactive)	
OC1c2ccccc2N=C2CCCN21 (centres undefined)	-20.8% (inactive)	
N#CNC(=NCCCCCCOc1ccc(Cl)cc1)Nc1ccncc1		0.0343 µM (active)
CCN(CC)CCNC(=O)c1ccc2nc(-c3ccccc3)c(-c3ccc(CN4CCC(n5c(=O)[nH]c6ccccc65)CC4)cc3)nc2c1		34.3 µM (active)
CCN(CC)CCCCNc1ncc2c(n1)N(C)C(=O)N(c1c(Cl)c(OC)cc(OC)c1Cl)C2		34.3 µM (active)
O=C1NC(=O)C(=Cc2ccc(-c3ccc(F)cc3)o2)S1	-7.92% (inactive)	
CC(C)C[C@H](NC(=O)CNC(=O)c1cc(Cl)ccc1Cl)B1OC(=O)CC(CC(=O)O)(C(=O)O)O1 (some centres undefined)		7.69 µM (active)
NC/C=C\C(=O)O	5.29% (inactive)	
COc1ccc(-c2cc(=O)c3c(OC)c(OC)c(OC)c(OC)c3o2)cc1	-3.77% (inactive)	
CN1CCc2c(c3ccccc3n2Cc2ccc(C(=O)NO)cc2)C1	-25.6% (inactive)	
OCC1OC(n2cnc3c(NCc4ccccc4O)ncnc32)C(O)C1O (centres undefined)	-37.8% (inactive)	
O=C1c2c(O)cc(O)cc2OC(c2ccc(O)c(O)c2)C1O (centres undefined)	2.25% (inactive)	
O=C(Nc1ccc(Oc2ccnc3[nH]ccc23)c(F)c1)c1cccn(-c2ccc(F)cc2)c1=O	-5.32% (inactive)	
COC1=C2C[C@@H](C)C[C@H](OC)[C@@H](O)[C@@H](C)C=C(C)[C@H](OC(N)=O)[C@@H](OC)C=CC=C(C)C(=O)NC(=CC1=O)C2=O		9.68 µM (active)
